This passage reports binding signal results from article PMC12136788.

Changes are numbered by the printed parent chain. In all, about 24,000 sequences were measured (“enrichment r”: median about 0.99, highest 2% from about 3.7 on). This excerpt belongs to a sample that is enriched for the highest values.

T1: UNK ZnF1-3 (human, UniProt Q9C0B0 31-174)
T1 sequence: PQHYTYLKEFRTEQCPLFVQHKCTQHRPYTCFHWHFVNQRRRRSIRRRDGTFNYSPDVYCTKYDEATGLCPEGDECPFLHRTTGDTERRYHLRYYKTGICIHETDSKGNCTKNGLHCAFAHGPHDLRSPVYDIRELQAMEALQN

B1: chr1:163117127:163117128:-_ENSG00000143248_ENST00000313961|hu_mus|FALSE|FALSE (ssRNA)
RNA: GGGAGUUCUACAGUCCGACGAUCUGCUACAAAGGAUGUAACUCAACUCACAGGGCAACUUUUGGAAGCCUGACCAGAUGACUACUUGAUUAGCUCCUUAUAAAAUUCAGAGCGCACAAAGCGGGGCAGAGAAUCCUUCUCCAUCAACAGAGGAUUGAGCAUCA
B2: 139258410_139258530_201_CDS_ENSG00000114115_ENST00000232219|human|control|control (ssRNA)
RNA: GGGAGUUCUACAGUCCGACGAUCGCGGGACGGCUGGAGACUGCCGGGACAGCGGCUGCCGGUGCUACGCGGGUGGUGGGCGGCCCGGAAAUGAGCGCCCUCCGGGGACAGGGGGCUCUGCGGGGCGGCGACAGCUGGAUUCCCCAACAGAGGAUUGAGCAUCA
B3: chr17:56552419:56552420:-_ENSMUSG00000013236_ENSMUST00000086828|mus_mus|FALSE|FALSE (ssRNA)
RNA: GGGAGUUCUACAGUCCGACGAUCUUUGUUUUUUUCUUAAAAAAAAAAAAGAAAAAAAGAAAAAGAAAAAAAAUAUACACUAUUAAAAAAAAAUAAGAAAAAAAAUGUUGCCAAAAGGCAGGCAGGGGAGUGCGGAAGCAGAGGCAACAGAGGAUUGAGCAUCA
B4: chr17:56552419:56552420:-_ENSMUSG00000013236_ENSMUST00000086828|mus_mus|mus_mus_mus_hu_False|18_28 (ssRNA)
RNA: GGGAGUUCUACAGUCCGACGAUCAAAAAAUACACUAUUUAAAAAAAAUGAAAUGUCACGGGAUACAGUUACACUGAGAGUUUUAAAAGAAAGCUGGAUUCUGGUCCUUGCCAAAAGGCAGGCAGGGGCAGAGCGGGGAGGAGCCAACAGAGGAUUGAGCAUCA
B5: chr2:65539780:65539781:-_ENSG00000198369_ENST00000356388|hu_hu|motif|central (ssRNA)
RNA: GGGAGUUCUACAGUCCGACGAUCUUUGCAAAACAACAAGCAAAAUUUCUUACUUCACUAGUAUCCUAUUCUAAUAUUGCGGAAUUUUUAGAAGUGGUGGCAACACAAUUUAAAAAAUGUUCUACUUUAGGGGUAAUGGGGAGGCAACAGAGGAUUGAGCAUCA
B6: chr17:56552419:56552420:-_ENSMUSG00000013236_ENSMUST00000086828|mus_mus|motif|central (ssRNA)
RNA: B3 RNA with U80G, A81G
B7: chr7:54825262:54825263:-_ENSG00000132432_ENST00000352861|hu_hu|hu_hu_hu_mus_False|48_98 (ssRNA)
RNA: GGGAGUUCUACAGUCCGACGAUCCUGCCGGCUGGGCACAAACUGCAGCAUUACCUGAUCCAUGUUUGUUGGAUGGCGGAUUGAGAGUGCCAGGGACCGUAGCUCAGGAGAGAACCGAGCCCAACGGAACCGGAAGCUGGCAACCAACAGAGGAUUGAGCAUCA
B8: chr3:148802587:148802588:-_ENSG00000071794_ENST00000310053|hu_mus|hu_hu_hu_mus_False|28_38 (ssRNA)
RNA: GGGAGUUCUACAGUCCGACGAUCUCCAACAACUUGUCCUCUCAUAGUUCCAAAUAAAACCAAAUCUUGCUCUUCAUCACUCGUUAGGAAGUCAUCUGGAGGGAUAACAUCUUGGAAUUCAAAAUGUGGCAAGAAAGUUGAGUACAACAGAGGAUUGAGCAUCA
B9: chr1:34870196:34870197:-_ENSMUSG00000037503_ENSMUST00000047534|mus_hu|motif|central (ssRNA)
RNA: GGGAGUUCUACAGUCCGACGAUCAUCUGAGCUCAUCUCAUCAGAUUGCAUAAAAAAUUAAAAUAGUAUCAAUUGACACCGGACUGAACUGGCUCAGGAUGGAAAUUCCAUUCCUUGGCAUGGAUACGUAAGUUCAAUGCAGAGCAACAGAGGAUUGAGCAUCA
B10: chr3:95023916:95023917:-_ENSMUSG00000053192_ENSMUST00000065482|mus_mus|FALSE|FALSE (ssRNA)
RNA: GGGAGUUCUACAGUCCGACGAUCUAAAUAAAUAAAUAAAUAAAUAUAGAUAGAUAAAUAAGUACGUACAUACAUACAAACCUACAAUUCAAUUGGCAGAUUCAUCAGCACCACCAGCACAAUAGAGGGAAGAGAACAAGAUUACAACAGAGGAUUGAGCAUCA
B11: chr17:64801638:64801639:+_ENSG00000154229_ENST00000413366|hu_mus|hu_hu_hu_mus_False|78_78 (ssRNA)
RNA: GGGAGUUCUACAGUCCGACGAUCUAUAUAUAUAUAUACAUAUGUACACAUAUAUAGUAAGAGCCUAGUUAAACGUGUAAAGUAGCCAUUCAUUUUUAAAAUUACAUCUACAUUAAAAAAUUAAUAUAUCUGAUAGAGUGCCAGCAACAGAGGAUUGAGCAUCA
B12: chr3:95023916:95023917:-_ENSMUSG00000053192_ENSMUST00000065482|mus_mus|motif|central (ssRNA)
RNA: B10 RNA with U82G, A83G
B13: 17587070_17598549_148_CDS_ENSMUSG00000015733_ENSMUST00000015877|mouse|control|control (ssRNA)
RNA: GGGAGUUCUACAGUCCGACGAUCGUGAAUGAUGAAUUUUGCUGCUAUACGAACCUUCUCCUCAUCGGACAACUGCUCCUCCAGAUCCGCCAUCUUCCUUCUGGCGACAGACCGUGGCGCUGGUGGCAGCAGCGGCCACCUGACCAACAGAGGAUUGAGCAUCA
B14: 33058320_33060047_1444_CDS_ENSG00000170266_ENST00000307363|human|control|control (ssRNA)
RNA: GGGAGUUCUACAGUCCGACGAUCUCCCUGGGGGAUCCCAUCCACAGCAACAUAUGCUCGAUCGUGGACUCCAUUGAGGGGUGAAGAGAGAGGUGCUGGGUUGCUGCAAUCUUGAGGAAGUGUUGUCCGGUACAGCACAAACCCCAACAGAGGAUUGAGCAUCA
B15: chr5:145543945:145543946:-_ENSG00000133706_ENST00000545646|hu_hu|hu_hu_hu_mus_True|18_98 (ssRNA)
RNA: GGGAGUUCUACAGUCCGACGAUCCUGAACGGCCAGUGGCGGGAAAUAAUCAAGCCAGUGCUCUGCUUCAGAAAACUUCACUAUGUCGUCAUCAGAGAGCCCAAGGGAUUUCAUAAUGCCCCACUGGUACUUAGAAGAUCCUGCCAACAGAGGAUUGAGCAUCA
B16: 74491169_74493004_2024_3pUTR_ENSMUSG00000020745_ENSMUST00000021091|mouse|control|control (ssRNA)
RNA: GGGAGUUCUACAGUCCGACGAUCAUCAACGGCACUCCCACACCUUUACUGUUUGAUCUACACUGCCAGUAACCACAUAGGGUGCCGUCUUAUGGAAAUCCAAGGAGGUAACAAAGUGUUCAUGCGCAUUGAGGGUCUUCAUGCCAACAGAGGAUUGAGCAUCA
B17: chr10:36858571:36858572:-_ENSMUSG00000069662_ENSMUST00000092584|mus_hu|FALSE|FALSE (ssRNA)
RNA: GGGAGUUCUACAGUCCGACGAUCAUAAAAAAAUUUUAGUCGAAGAGAUCAAAAAGCAGCAGCACAGGAGGGAGGGAAAAAGGGUGGAAAAGUCGAGCACAAAAAAAGGAGCCCAAGUGUAGUUCGAAAAAAAAAGAAGUAAUACAACAGAGGAUUGAGCAUCA
B18: 72182037_72182157_980_3pUTR_ENSG00000148730_ENST00000373218|human|control|control (ssRNA)
RNA: GGGAGUUCUACAGUCCGACGAUCCCAGAGGAAAGAAAGGAAGUGGACCUCAAAACAGUGUCACAGGGUAACGCUACCAGAGUUGCACAAGCUGUGCUCUGUCCCGAGGGACGAAUACCUCAAGGUAAAAGGGAAAGCAGCUCUCAACAGAGGAUUGAGCAUCA
B19: chr10:36858571:36858572:-_ENSMUSG00000069662_ENSMUST00000092584|mus_mus|FALSE|FALSE (ssRNA)
RNA: GGGAGUUCUACAGUCCGACGAUCAUAAAAAAUUUUUAGUCGAAGAGAUCAAAAAAGCAGCAGCGCAGGAAGGAGGGAAAAAGGUGGAAAAGUCGAGCACAAAAAAGGAGCCCAAGUGUAGUUUUUUUAAAAAAAGAAGUAAUACAACAGAGGAUUGAGCAUCA
B20: chr5:134790399:134790400:-_ENSMUSG00000060261_ENSMUST00000173341|mus_hu|FALSE|FALSE (ssRNA)
RNA: GGGAGUUCUACAGUCCGACGAUCGGGAGGCGAGAGGGGGCGAGGGGCCCGUGCGUGUCGGUCGCGCUCCUGUCACCGCCGCAUGGCCGCCCCGCAGGCAGGGCCUCGCUCAGCGCCUUGAUCCGAUCACUGGGGGACAGAGGCCAACAGAGGAUUGAGCAUCA
B21: chr22:19452774:19452775:-_ENSG00000070010_ENST00000399523|hu_hu|hu_hu_hu_mus_False|28_58 (ssRNA)
RNA: GGGAGUUCUACAGUCCGACGAUCCUUCUCAUUGUAGUUGAUAGCAAUCACAUCUCCAGUCGUCAGACAGGCGAAGUUCCUAAGUGCAUUUUCUAAUACCGCUUUAGGGUUGGUGAUAUCCAGGAAGUCUGGGCUCUGAGGCUGCAACAGAGGAUUGAGCAUCA
B22: chr2:42509997:42509998:+_ENSG00000143924_ENST00000318522|hu_hu|FALSE|FALSE (ssRNA)
RNA: GGGAGUUCUACAGUCCGACGAUCUCGCUGAGUUCUCUCCUCAUAAUUAAAUAGUACUACUACUGAUGCAAUGAAAUAAACUAUUUUCCCGGUCGGAAGAAGGUAAACAUUAGCUCUACAGUCCUUUCCUCGAUAACCAUAUGCCAACAGAGGAUUGAGCAUCA
B23: chr3:119456006:119456007:-_ENSMUSG00000028134_ENSMUST00000029780|mus_hu|FALSE|FALSE (ssRNA)
RNA: GGGAGUUCUACAGUCCGACGAUCAAUAUGAAGUACACGAGAAGGAGCACCAUCCAUUUUAUCUUCUCCUUUAAAUUUUUUACUAUCAUUACCAUUGGCUGUAACUACCAUGCUGCUCAUAUUAGAGUUCGGACUACUGAGAACCAACAGAGGAUUGAGCAUCA
B24: chr14:59855892:59855893:+_ENSMUSG00000035469_ENSMUST00000043227|mus_mus|motif|central (ssRNA)
RNA: GGGAGUUCUACAGUCCGACGAUCGCUUCCAUUAUUAUAUCAGAAGAAAACAUUAAUUUCAAUAAUAGUUUCUUGCUUUCGGUGAUUAUAACCAAAACCAAGUAGAAAAAUAAAAAGAUUGCAUUUAAAAAAAAUUUGCAAACCCAACAGAGGAUUGAGCAUCA
B25: chr14:59855892:59855893:+_ENSMUSG00000035469_ENSMUST00000043227|mus_hu|motif|central (ssRNA)
RNA: GGGAGUUCUACAGUCCGACGAUCUUCCAUUAUUACAUUAGAUGAAAAAAUCAAUUCAAAUAAGAGUUGUCAUAUCCUGCGGUGAUUAACAAAAAAACAAGUAGAAAAAUAAGAGAGUGUAUUUAAAAAAAAUAAUCAAAUGCUCAACAGAGGAUUGAGCAUCA

This experiment concerns the target T1, UNK ZnF1-3. Nature of the experiment: nsRBNS (natural sequence RNA bind-n-seq); RBNS binding buffer (assumed for nsRBNS): 25 mM Tris pH 7.5, 150 mM KCl, 3 mM MgCl2, 0.01% Triton X-100, 500 ug/ml BSA, 20 U/ml SUPERase-In, 4 C; UNK is unkempt and MSI1 is Musashi-1; names of the RNAs are library labels; protein concentration not given here; high values mean tight binding.
For the molecule B1, the binding signal came out at 1.14 enrichment R. B2 yielded a binding signal of 1.1 enrichment R. For B3 the value was 19.2 enrichment R. For B4 the value was 3.67 enrichment R; for B5, 3.44 enrichment R; for B6, 15.8 enrichment R. In turn, B7 registered a binding signal of 1.44 enrichment R. For B8 the value was 1.19 enrichment R; for B9, 1.43 enrichment R.

B10 returned a binding signal of 7.35 enrichment R.

Molecule B11 came in with a binding signal of 1.53 enrichment R. For B12 the value was 19.9 enrichment R. The value for B13 was 0.822 enrichment R; that for B14 was 0.932 enrichment R; that for B15 was 0.932 enrichment R. For B16 the value was 0.744 enrichment R.

In the case of B17, the binding signal came out at 4.29 enrichment R. For B18, the binding signal came out at 0.893 enrichment R. For B19 the value was 11.7 enrichment R; for B20, 0.997 enrichment R. Consider B21, for which the binding signal came out at 0.837 enrichment R. With B22, the binding signal amounted to 0.867 enrichment R. The value for B23 was 4.17 enrichment R; that for B24 was 4 enrichment R. The value for B25 was 6.68 enrichment R.
